Screening data (PubChem)
Sampled rows, rich in hits. Any-hit rate of the full collection: about 12%.
HP1b binding inh: HTS for Inhibitors of HP1-beta Chromodomain Interactions with Methylated Histone Tails | Potency, µM (series often up to 114 µM), inactives show at the highest dose activity change, negative = inhibition, most hits filed as inhibitors | Chromobox protein homolog 1 (Homo sapiens), P83916 | 390,000 tested, 0.56% active | AID 540317, 2011 | AlphaScreen HP1-beta / biotin-H3K9me3 peptide binding; note: nearly all actives have a fitted effect of over 70% in size
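HP1-beta protein (50 nM final) preincubated 30 min at room temperature with biotinylated H3(1-18)K9me3 peptide (50 nM) in PBS pH 7.4, 0.01% Tween-20, then compound added for 30 min. AlphaScreen streptavidin donor/nickel chelate acceptor beads (10 ug/mL final), 30 min dark, luminescence read.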
JMJD2A Tudor: qHTS Assay for Inhibitors of JMJD2A-Tudor Domain. AlphaScreen JMJD2A-Tudor / H3K4me3 peptide binding. Lysine-specific demethylase 4A (Homo sapiens), O75164. 390,000 tested, 4.4% active. Potency, µM (highest dose often 114 µM), for the others: at the highest dose activity change, negative = inhibition, most hits filed as inhibitors; note: % is set by controls: 0 for no effect and ±100 for the full control effect; nearly all actives have a fitted effect of over 50% in size
G9a inh: qHTS Assay for Inhibitors of Histone Lysine Methyltransferase G9a; Potency, µM (series often up to 102 µM), for the others: at the highest dose activity, negative = inhibition, usual class: inhibitors; AID 504332, 2011; 350,000 tested, 8.8% active; Histone-lysine N-methyltransferase EHMT2 (Homo sapiens), Q96KQ7; G9a H3K9 monomethylation, AlphaScreen, 2 h; note: % is set by controls: 0 for no effect and ±100 for the full control effect; nearly all actives have a fitted effect of over 75% in size
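Chemiluminescent proximity detection of H3K9 monomethylation, read after 10 min bead incubation in the dark. Reaction: 20 nM G9a, 500 nM biotin-H3K9 peptide, 20 uM SAM cofactor, 2 h, room temperature, following 15 min enzyme-compound preincubation.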
BAZ2B inh: qHTS Assay for Inhibitors of BAZ2B. Potency, µM (top dose mostly 114 µM), without a hit: at the highest dose activity change, negative = inhibition, usual class: inhibitors. AlphaScreen BAZ2B-H3K14Ac peptide displacement. 360,000 tested, 4.4% active; note: % is set by controls: 0 for no effect and ±100 for the full control effect; nearly all actives have a fitted effect of over 60% in size
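AlphaScreen displacement: compounds (up to 110uM) incubated 30 min at room temperature with a preformed 50 nM BAZ2B/50 nM biotinylated H3K14Ac peptide complex in PBS pH 7.4 with Tween-20. Donor and acceptor beads at 10 ug/mL final added, 20 min light-protected before reading.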
L3MBTL1 block: qHTS Assay for the Inhibitors of L3MBTL1 | Potency, µM (titrated, usually from 57.1 µM), for the others: at the top dose activity, negative = inhibition, usual class: inhibitors | Lethal(3)malignant brain tumor-like protein 1 (Homo sapiens), Q9Y468 | 230,000 tested, 0.66% active | AlphaScreen L3MBTL1–H3K9me1 peptide binding; note: % is set by controls: 0 for no effect and ±100 for the full control effect; nearly all actives have a fitted effect of over 60% in size
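L3MBTL1 50 nM + b-AHA-H3(1-15)K9me1 75 nM, 30 min RT; compound added, 30 min RT; streptavidin donor/Ni-chelate acceptor beads 10 ug/mL each final, 30 min RT dark; AlphaScreen read.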
Sfp inh: qHTS Assay for Inhibitors of Bacillus subtilis Sfp phosphopantetheinyl transferase (PPTase). 310,000 tested, 3.5% active. Biochemical Sfp PPTase activity, qHTS. Potency, µM, without a hit: largest response in the series, negative = inhibition, most hits filed as inhibitors. 4'-phosphopantetheinyl transferase ffp (Bacillus subtilis), Q9F4F7;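 note: the enzyme is Sfp with the accession as filed and its product quenches rhodamine fluorescence; 0% = enzyme reaction without inhibitor and -100% = no enzyme wells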
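Fluorescence-quenching assay: 15 nM Sfp-PPTase preincubated 15 min at room temperature with compound, then 5 uM rhodamine-CoA and 12.5 uM BHQ-2-labelled YbbR peptide added. Fluorescence (ex 525/em 598 nm) read at start and after 30 min; difference gives rate.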
* = called active by the depositor; ? = inconclusive; . = no result shown; [ ] = another dose, or the depositor's remark. Calls come from the whole dose curve; as a rule, active = well fitted curve in the direction sought with a large enough effect; inconclusive = small, poorly fitted or top-dose-only effect, or another doubt; inactive = no such curve, though single readings can be large; an effect the other way counts as inactive or inconclusive. Potency is the fitted concentration of half-maximal effect.

SMILES	HP1b binding inh	JMJD2A Tudor	G9a inh	BAZ2B inh	L3MBTL1 block	Sfp inh
CCC1=Nc2ccccc2NC2=C1C(=O)CCC2	2%	-38%	?	50µM*	.	35µM*
COc1ccc(C(=O)NCC(c2ccc(N(C)C)cc2)N2CCc3ccccc32)cc1 (stereo unspecified)	10µM*	7.1µM*	10µM*	8.9µM*	.	.
CC(C)(C)OC1NS(=O)(=O)OCC1NCOC(Cl)(Cl)Cl (stereo unspecified)	7%	79µM*	32µM*	50µM*	1%	13µM*
O=C1c2ccccc2C(Nc2ccc3c(c2)OCCO3)N1Cc1ccccc1 (stereo unspecified)	?	40µM*	45µM*	40µM*	.	1%
Cn1cc(Cl)c(-c2n[nH]c(=S)n2C2CCCCC2)n1	17%	4.5µM*	?	-19%	.	25%
CCCCN(C(=O)CSc1nnc(Nc2ccccc2)s1)c1c(N)n(CCC)c(=O)[nH]c1=O	37%	-13%	40µM*	-5%	.	3%
CCSc1ccccc1C(=O)NCc1ccco1	5%	-23%	10µM*	0%	.	15%
COc1ccc(CNC(=O)c2cnn3c(C)c(Cc4ccc(F)cc4)c(C)nc23)cc1	26%	-9%	1%[59 µM]	-3%	.	.
COC(=O)c1[nH]c2ccc(C)cc2c1NC(=O)CN1CCc2cc(OC)c(OC)cc2C1	16%	-26%	50µM*	?	-7%	-3%
O=C(CN(c1cccc(Br)c1)S(=O)(=O)c1ccccc1)N1CCc2ccccc2C1	17%	-1%	19%[59 µM]	-1%	.	.
O=[N+]([O-])c1ccc(NC(=S)NCCc2ccccc2)cc1	?	?	45µM*	?	-9%	-18%
CC(=O)Nc1ccc(S(=O)(=O)N2CCN(Cc3cccs3)CC2)cc1	32µM*	-99%	18µM*	35µM*	2%	-18%
CC(C)C(C)NC(=O)COC(=O)C1CCN(S(=O)(=O)c2ccc3c(c2)OCCO3)CC1 (stereo unspecified)	36%	-2%	50µM*	9%	1%	.
CC(C)CC(OC(=O)CNC(=O)c1ccccc1)C(=O)Nc1cc(C(F)(F)F)ccc1Cl (stereo unspecified)	.	-10%	.	.	.	.
Cc1nn(C)c2c1c(C(F)(F)F)cc(=O)n2C(C)C(=O)Nc1ccccc1F (stereo unspecified)	12%	-13%	30%[59 µM]	0%	.	.
CCCN1CNc2c(c(=O)[nH]c(=S)n2CCc2cccc(OC)c2OC)C1	33%	-8%	.	.	.	.
COc1cc(CNCc2ccc(OC)cc2OC)cc(OC)c1	3%	28µM*	5%[0.501 µM]	?	-7%[2.29 µM]	-19%
Cc1cc(=O)[nH]c(N/N=C/c2ccc(Cl)c([N+](=O)[O-])c2)n1	48%	-17%	.	-8%	5%	-7%
COc1ccc(/C=N/NC(=O)c2nn(-c3ccccc3)c(=O)c3c(N)scc23)cc1	?	5.6µM*	0.35µM*	40µM*	?	7.1µM*
O=C(Nc1nc2ccccc2[nH]1)C1CCN(C(=O)c2ccc(F)cc2)CC1	12%	?	40µM*	4%	0%	.
COc1ccc(N(CC(=O)NCc2ccco2)S(=O)(=O)c2ccc(C)cc2)cc1OC	13%	-19%	20%	4%	.	0%
Cc1ccccc1NC(=O)Cn1c(=O)n(CCC(=O)NCc2ccc3c(c2)OCO3)c(=O)c2sccc21	19%	-5%	-44%[59 µM]	?	.	.
Cc1cc(NC(=O)CSc2nc(-c3cccnc3)ccc2C#N)no1	55%	-18%[11.4 µM]	?	4%	-5%	-16%
CS(=O)(=O)Cc1nc2ccccc2oc1=O	20%	26%	40µM*	-22%	7%	?
COc1cc(CNc2ccccc2SC)cc(OC)c1OC	13%	?	11µM*	-33%	.	?
SMILES	HP1b binding inh	JMJD2A Tudor	G9a inh	BAZ2B inh	L3MBTL1 block	Sfp inh
Cc1ccccc1-c1cc(C(=O)Nc2sc(C)c(C)c2C(N)=O)c2ccccc2n1	?	?	?	?	.	50µM*
CCS(=O)(=O)N1CCCC(C(=O)NCCOC)C1 (stereo unspecified)	22%	-19%	10%[59 µM]	9%	.	.
CCOc1ccc(OCC)c(NC(=O)Cn2cccc2)c1	14%	-12%	-8%[59 µM]	-36%	.	9%
CCCCCn1c(=N)n(CC(O)COc2cccc(C)c2)c2ccccc21 (stereo unspecified)	32%	-11%	-4%[59 µM]	-16%	.	.
Cc1ccc(NC(=O)CCC(=O)N2CCSc3ccccc32)cc1	46%	-7%	0%[59 µM]	-20%	.	.
CCc1ccc2c(c1)c(N=NC1=NC(=O)CS1)c(O)n2CC	-7%	?	-17%[0.501 µM]	50µM*	-9%	-24%
CCc1ccc(NC(=O)CCn2c(-c3ccc(OC)cc3)cc(C(C)=O)c2C)cc1	31%	-21%	?	-27%	.	.
Cc1ccc(/C=N/Nc2cn[nH]c(=O)n2)o1	21%	?	25%	40µM*	2%	50µM*
CC1CN(CCCCOc2cccc(Oc3ccccc3)c2)CC(C)O1 (stereo unspecified)	?	0.89µM*	-125%[59 µM]	35µM*	20%	?
Cc1oc2ncn(CC(C)C)c(=O)c2c1C(=O)NCCCN1CCCCC1C (stereo unspecified)	6%	-9%	-1%[59 µM]	4%[57.1 µM]	.	.
Cc1cc(=O)[nH]c(-n2ncc(C#N)c2N)n1	13%	1.6µM*	2.8µM*	.	10%	56µM*
COc1ccc(S(=O)(=O)Nc2ccccc2C(=O)Nc2nc(-c3ccc(F)cc3)cs2)cc1OC	-21%	?	?	?	2%	7%
CC(/C=N/NC(=O)Cn1cnc2c1c(=O)n(C)c(=O)n2C)=C\c1ccco1	27%	-13%	.	3%	7%	40µM*
Nn1c(-c2ccco2)n[nH]c1=S	?	7.1µM*	8.9µM*	50µM*	12%	56µM*
CCCCC(CC(O)COCCC)C(=O)NN (stereo unspecified)	35%	0%	-3%	-2%	10%	22%
O=[N+]([O-])c1ccc(NNC(=S)Nc2ccccc2)cc1	56µM*	50µM*	?	50µM*	.	3.5µM*
